Measurements taken from ChEMBL document CHEMBL1961873, “Compounds: GSK PKIS; Assays: Nanosyn kinase panel” (2012).

Tested on: Mast/stem cell growth factor receptor Kit (Homo sapiens), P10721 [T670I]
Conditions: at 1 µM

Sequence of Mast/stem cell growth factor receptor Kit (Homo sapiens), P10721 [T670I] (P10721 whole entry T670I): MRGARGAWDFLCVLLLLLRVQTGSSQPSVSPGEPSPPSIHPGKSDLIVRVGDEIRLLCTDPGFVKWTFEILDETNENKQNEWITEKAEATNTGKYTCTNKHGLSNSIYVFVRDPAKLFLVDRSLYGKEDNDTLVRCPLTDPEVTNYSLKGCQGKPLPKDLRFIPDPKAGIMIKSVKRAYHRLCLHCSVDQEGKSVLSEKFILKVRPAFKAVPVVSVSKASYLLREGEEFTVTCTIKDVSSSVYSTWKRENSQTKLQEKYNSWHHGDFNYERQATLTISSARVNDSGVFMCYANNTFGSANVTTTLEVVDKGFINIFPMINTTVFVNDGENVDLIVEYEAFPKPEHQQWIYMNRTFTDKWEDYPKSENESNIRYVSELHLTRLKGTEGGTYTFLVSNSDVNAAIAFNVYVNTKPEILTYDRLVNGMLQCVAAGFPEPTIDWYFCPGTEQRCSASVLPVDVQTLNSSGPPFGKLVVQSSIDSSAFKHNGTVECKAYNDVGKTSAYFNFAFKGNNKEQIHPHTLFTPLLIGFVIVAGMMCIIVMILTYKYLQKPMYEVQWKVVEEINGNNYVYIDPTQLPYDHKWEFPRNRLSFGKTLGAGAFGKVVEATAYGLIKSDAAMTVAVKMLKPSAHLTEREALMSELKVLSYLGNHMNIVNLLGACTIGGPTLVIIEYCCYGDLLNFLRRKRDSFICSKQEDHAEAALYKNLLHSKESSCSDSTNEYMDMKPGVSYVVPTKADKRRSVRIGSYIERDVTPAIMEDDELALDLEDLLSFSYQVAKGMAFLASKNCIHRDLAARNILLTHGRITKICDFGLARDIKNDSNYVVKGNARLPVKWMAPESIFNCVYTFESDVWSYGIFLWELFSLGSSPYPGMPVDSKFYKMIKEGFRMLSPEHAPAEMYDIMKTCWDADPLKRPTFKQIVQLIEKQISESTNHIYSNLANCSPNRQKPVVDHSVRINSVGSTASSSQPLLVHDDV

SMILES | inhibition
COc1cccc(-n2ncc3c(N/N=C/c4ccc(C)cc4)ncnc32)c1 | 4.07%
COc1cc2ncnc(Nc3ccc4c(cnn4Cc4ccccc4)c3)c2cc1OC | 2.58%
Cc1ccc(NC(=O)CC2CC2)cc1-c1ccc(C(=O)NCC2CC2)cc1 | 3.24%
COc1ccc2ncnc(Nc3ccc(OCc4ccccc4)cc3)c2c1 | 2.49%
Nc1nccc(-c2c(-c3ccc(F)cc3)ncn2CCCN2CCOCC2)n1 | 0.35%
CN(C)C(=O)O[C@@H]1CN[C@@H](C#Cc2cc3ncnc(Nc4ccc(OCc5cccc(F)c5)c(Cl)c4)c3s2)C1 | -2.74%
Cc1cc(O)cc(C)c1/C=C/c1cncc(C(=O)N(C)C)c1 | 1.57%
Cc1cc(-c2ccccn2)cc(C)c1/C=C/c1cncc(-c2nn[nH]n2)c1 | 0.22%
CN(C)C(=O)O[C@H]1CN[C@H](C#Cc2cc3ncnc(Nc4ccc(OCc5cccc(F)c5)c(Cl)c4)c3s2)C1 | 0.88%
Oc1cccc(-c2nc(-c3ccccc3)[nH]c2-c2ccncc2)c1 | 3.34%
c1ccc(Cc2nc3ccc(Nc4ncnc5ccccc45)cc3[nH]2)cc1 | 3.71%
CCn1c(-c2nonc2N)nc2ccc(F)cc21 | 6.26%
Cc1ccc2c(-c3ccnc(Nc4ccc5c(c4)OCCO5)n3)c(-c3ccc(C(F)(F)F)cc3)nn2n1 | -0.07%
N#Cc1c(NC(=O)c2ccccc2F)sc2c1CCCC2 | 0.26%
CCOc1nccc2c1nc(-c1nonc1N)n2CC | 6.04%
Nc1ccc(C#Cc2cncnc2Nc2ccc(OCc3cccc(F)c3)c(Cl)c2)cc1 | 3.05%
Cc1nc(-c2ccccc2)n2nc(NCCCN3CCOCC3)ncc12 | 1.33%

SMILES | inhibition
CN(c1ccc(NC(=O)Nc2ccc(OC(F)(F)F)cc2)cc1)c1ccnc(Nc2cccc(S(N)(=O)=O)c2)n1 | 89.9%
COc1ccc(-c2nn3ncccc3c2-c2ccnc(Nc3cccc(C(F)(F)F)c3)n2)cc1 | 4.13%
COC(=O)c1ccc2c(c1)C(=Cc1cc(Br)c(O)c(Br)c1)C(=O)N2 | 2.74%
Cc1ccc2c(-c3ccnc(Nc4cccc(C(F)(F)F)c4)n3)c(-c3ccccc3)nn2n1 | 3.44%
NS(=O)(=O)c1ccc(Nc2cc(-c3cccc(O)c3)n[nH]2)cc1 | 4.81%
COc1cc(/C=N/Nc2ncnc3c2cnn3C(C)C)ccc1O | -0.48%
Cc1ccc2c(c1)/C(=N/Nc1ccc(S(N)(=O)=O)cc1)C(=O)N2 | 54.4%
OCc1ccc(-c2nc(-c3ccccn3)c(-c3ccc4c(c3)OCO4)[nH]2)cc1 | 0.71%
CC(C)c1ccc(Nc2nccc(-c3cnn4ncccc34)n2)cc1 | 81.3%
O=S(=O)(CCOCc1ccc(-c2ccc3ncnc(Nc4ccc(OCc5cccc(F)c5)c(Cl)c4)c3c2)o1)c1ccccc1 | 0.78%
O=C1Nc2ccccc2/C1=C/Nc1ccc2[nH]c(=O)[nH]c2c1 | 71.7%
CCCN1CCCC(c2ccc(Nc3nc(Nc4cc(F)ccc4C(N)=O)c4cc[nH]c4n3)c(OC)c2)C1 (stereo unspecified) | 3.44%
CN(C)c1cc2c(Nc3ccc4c(cnn4Cc4ccccc4)c3)ncnc2cn1 | -0.32%
CCS(=O)(=O)c1ccc(OC)c(Nc2nccc(N(C)c3ccc4c(C)n[nH]c4c3)n2)c1 | 6.79%
CCn1c(-c2nonc2N)nc2c(C#CC(C)(C)O)nc(OCCNC)cc21 | 3.65%
COc1cc(Nc2nccc(-c3cnn4ncccc34)n2)cc(OC)c1 | 98.1%

Tested on: Mast/stem cell growth factor receptor Kit (Homo sapiens), P10721 [V560G]
Conditions: at 0.1 µM

Sequence of Mast/stem cell growth factor receptor Kit (Homo sapiens), P10721 [V560G] (P10721 whole entry V560G): as the sequence (P10721 whole entry T670I) above, with V560G, I670T counted along it

SMILES | inhibition
COc1cccc(-n2ncc3c(N/N=C/c4ccc(C)cc4)ncnc32)c1 | -2.84%
COc1cc2ncnc(Nc3ccc4c(cnn4Cc4ccccc4)c3)c2cc1OC | -3.09%
Cc1ccc(NC(=O)CC2CC2)cc1-c1ccc(C(=O)NCC2CC2)cc1 | 1.38%
COc1ccc2ncnc(Nc3ccc(OCc4ccccc4)cc3)c2c1 | -1.68%
Nc1nccc(-c2c(-c3ccc(F)cc3)ncn2CCCN2CCOCC2)n1 | -0.56%
CN(C)C(=O)O[C@@H]1CN[C@@H](C#Cc2cc3ncnc(Nc4ccc(OCc5cccc(F)c5)c(Cl)c4)c3s2)C1 | 0.19%
Cc1cc(O)cc(C)c1/C=C/c1cncc(C(=O)N(C)C)c1 | 5.07%
Cc1cc(-c2ccccn2)cc(C)c1/C=C/c1cncc(-c2nn[nH]n2)c1 | -3.07%
CN(C)C(=O)O[C@H]1CN[C@H](C#Cc2cc3ncnc(Nc4ccc(OCc5cccc(F)c5)c(Cl)c4)c3s2)C1 | 0.04%
Oc1cccc(-c2nc(-c3ccccc3)[nH]c2-c2ccncc2)c1 | 1.61%
c1ccc(Cc2nc3ccc(Nc4ncnc5ccccc45)cc3[nH]2)cc1 | 2.34%
CCn1c(-c2nonc2N)nc2ccc(F)cc21 | -1.12%
Cc1ccc2c(-c3ccnc(Nc4ccc5c(c4)OCCO5)n3)c(-c3ccc(C(F)(F)F)cc3)nn2n1 | 0.29%
N#Cc1c(NC(=O)c2ccccc2F)sc2c1CCCC2 | 2.34%
CCOc1nccc2c1nc(-c1nonc1N)n2CC | 4.82%
Nc1ccc(C#Cc2cncnc2Nc2ccc(OCc3cccc(F)c3)c(Cl)c2)cc1 | -3.03%
Cc1nc(-c2ccccc2)n2nc(NCCCN3CCOCC3)ncc12 | -1.38%

SMILES | inhibition
CN(c1ccc(NC(=O)Nc2ccc(OC(F)(F)F)cc2)cc1)c1ccnc(Nc2cccc(S(N)(=O)=O)c2)n1 | 37.6%
COc1ccc(-c2nn3ncccc3c2-c2ccnc(Nc3cccc(C(F)(F)F)c3)n2)cc1 | -1.16%
COC(=O)c1ccc2c(c1)C(=Cc1cc(Br)c(O)c(Br)c1)C(=O)N2 | -3.35%
Cc1ccc2c(-c3ccnc(Nc4cccc(C(F)(F)F)c4)n3)c(-c3ccccc3)nn2n1 | 2.8%
NS(=O)(=O)c1ccc(Nc2cc(-c3cccc(O)c3)n[nH]2)cc1 | 4.28%
COc1cc(/C=N/Nc2ncnc3c2cnn3C(C)C)ccc1O | 1.9%
Cc1ccc2c(c1)/C(=N/Nc1ccc(S(N)(=O)=O)cc1)C(=O)N2 | 1.27%
OCc1ccc(-c2nc(-c3ccccn3)c(-c3ccc4c(c3)OCO4)[nH]2)cc1 | -1.45%
CC(C)c1ccc(Nc2nccc(-c3cnn4ncccc34)n2)cc1 | 17.7%
O=S(=O)(CCOCc1ccc(-c2ccc3ncnc(Nc4ccc(OCc5cccc(F)c5)c(Cl)c4)c3c2)o1)c1ccccc1 | -1.47%
O=C1Nc2ccccc2/C1=C/Nc1ccc2[nH]c(=O)[nH]c2c1 | -0.78%
CCCN1CCCC(c2ccc(Nc3nc(Nc4cc(F)ccc4C(N)=O)c4cc[nH]c4n3)c(OC)c2)C1 (stereo unspecified) | -0.05%
CN(C)c1cc2c(Nc3ccc4c(cnn4Cc4ccccc4)c3)ncnc2cn1 | -2.8%
CCS(=O)(=O)c1ccc(OC)c(Nc2nccc(N(C)c3ccc4c(C)n[nH]c4c3)n2)c1 | 0.4%
CCn1c(-c2nonc2N)nc2c(C#CC(C)(C)O)nc(OCCNC)cc21 | -4.02%
COc1cc(Nc2nccc(-c3cnn4ncccc34)n2)cc(OC)c1 | 65.2%
